Assay results from the supplement of paper PMC11732987, “Enantioselective OTUD7B fragment discovery through chemoproteomics screening and high-throughput optimisation” (Communications Chemistry, 2025).

What was measured:
Experiment in all cases: log2 ratio of Biotin-Ahx-Ub-VS probe labelling (fragment/DMSO); higher = less target engagement (more negative = stronger competition), active = hit call of the paper (q ≤ 0.05, log2 ratio ≤ -1)
Settings in all cases: compound concentration: 200 uM; treatment time: 3 h
USP19 = biological target: T1, USP19 (UniProt O94966)
T1 sequence (whole entry): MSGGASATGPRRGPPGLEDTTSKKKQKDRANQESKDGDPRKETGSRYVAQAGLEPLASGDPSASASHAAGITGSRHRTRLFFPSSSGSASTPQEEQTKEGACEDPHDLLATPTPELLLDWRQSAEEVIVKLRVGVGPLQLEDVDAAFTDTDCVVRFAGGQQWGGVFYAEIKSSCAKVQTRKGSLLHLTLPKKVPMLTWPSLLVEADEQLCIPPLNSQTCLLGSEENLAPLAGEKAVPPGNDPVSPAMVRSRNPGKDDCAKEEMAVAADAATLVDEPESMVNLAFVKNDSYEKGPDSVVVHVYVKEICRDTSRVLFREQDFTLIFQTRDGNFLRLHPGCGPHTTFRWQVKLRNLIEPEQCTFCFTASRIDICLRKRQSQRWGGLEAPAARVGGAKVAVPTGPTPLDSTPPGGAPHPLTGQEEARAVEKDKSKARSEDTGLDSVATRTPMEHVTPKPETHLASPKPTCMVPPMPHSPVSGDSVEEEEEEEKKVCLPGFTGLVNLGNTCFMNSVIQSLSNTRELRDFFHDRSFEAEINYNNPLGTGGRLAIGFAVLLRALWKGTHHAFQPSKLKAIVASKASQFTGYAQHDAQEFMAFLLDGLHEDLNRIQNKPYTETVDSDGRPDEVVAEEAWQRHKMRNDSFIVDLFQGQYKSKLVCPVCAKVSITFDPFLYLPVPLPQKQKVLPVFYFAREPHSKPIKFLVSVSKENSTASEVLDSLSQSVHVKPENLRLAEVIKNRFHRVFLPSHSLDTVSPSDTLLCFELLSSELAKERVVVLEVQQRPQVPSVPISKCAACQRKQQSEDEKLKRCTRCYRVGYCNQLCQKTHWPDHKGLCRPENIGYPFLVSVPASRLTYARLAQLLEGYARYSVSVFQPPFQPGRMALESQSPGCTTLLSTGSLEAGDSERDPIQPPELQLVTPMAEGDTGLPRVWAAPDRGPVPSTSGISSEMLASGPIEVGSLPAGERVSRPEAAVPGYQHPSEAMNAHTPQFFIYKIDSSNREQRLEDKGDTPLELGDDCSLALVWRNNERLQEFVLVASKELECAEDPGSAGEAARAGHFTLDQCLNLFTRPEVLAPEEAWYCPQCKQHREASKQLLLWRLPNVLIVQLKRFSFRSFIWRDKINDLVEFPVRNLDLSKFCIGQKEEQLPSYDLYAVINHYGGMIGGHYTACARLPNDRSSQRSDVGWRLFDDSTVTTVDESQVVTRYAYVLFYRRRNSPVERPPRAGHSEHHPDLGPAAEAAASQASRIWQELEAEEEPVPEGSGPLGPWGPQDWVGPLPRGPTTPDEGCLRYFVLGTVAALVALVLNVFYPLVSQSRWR
Method in brief: (§1)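 Triplicate samples of HEK293T lysate, 495 µg each, received fragment at 200 µM or vehicle for 3 h, followed by Biotin-Ahx-Ub-VS (0.5 µM final) for 1 h. After NeutrAvidin enrichment of labelled DUBs and LysC/trypsin digestion, peptides were run by diaPASEF LC-MS/MS. The values are average log2 fragment/vehicle ratios from global-median-normalised Spectronaut label-free quantities, tested by unpaired t-test on proteins having ≥2 unique peptides.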

USP22 = biological target: T2, USP22 (UniProt Q9UPT9)
T2 sequence (whole entry): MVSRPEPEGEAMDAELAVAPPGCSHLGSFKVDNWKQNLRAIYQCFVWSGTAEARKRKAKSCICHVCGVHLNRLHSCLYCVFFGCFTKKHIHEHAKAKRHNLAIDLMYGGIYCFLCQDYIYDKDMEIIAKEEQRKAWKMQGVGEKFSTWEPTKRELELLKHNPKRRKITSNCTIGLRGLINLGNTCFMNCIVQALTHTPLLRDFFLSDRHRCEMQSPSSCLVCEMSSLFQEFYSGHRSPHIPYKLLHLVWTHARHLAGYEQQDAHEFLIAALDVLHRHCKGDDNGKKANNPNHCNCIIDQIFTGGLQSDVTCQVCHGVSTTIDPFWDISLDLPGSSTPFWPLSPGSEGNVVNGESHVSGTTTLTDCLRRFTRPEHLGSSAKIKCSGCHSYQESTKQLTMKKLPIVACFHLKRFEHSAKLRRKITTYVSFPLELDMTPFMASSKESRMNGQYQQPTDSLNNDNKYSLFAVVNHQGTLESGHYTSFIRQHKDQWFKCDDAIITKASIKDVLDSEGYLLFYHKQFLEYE
Method in brief: as §1

USP24 = USP24 (UniProt Q9UPU5)
Method in brief: as §1

USP25 = biological target: T3, USP25 (UniProt Q9UHP3)
T3 sequence (whole entry): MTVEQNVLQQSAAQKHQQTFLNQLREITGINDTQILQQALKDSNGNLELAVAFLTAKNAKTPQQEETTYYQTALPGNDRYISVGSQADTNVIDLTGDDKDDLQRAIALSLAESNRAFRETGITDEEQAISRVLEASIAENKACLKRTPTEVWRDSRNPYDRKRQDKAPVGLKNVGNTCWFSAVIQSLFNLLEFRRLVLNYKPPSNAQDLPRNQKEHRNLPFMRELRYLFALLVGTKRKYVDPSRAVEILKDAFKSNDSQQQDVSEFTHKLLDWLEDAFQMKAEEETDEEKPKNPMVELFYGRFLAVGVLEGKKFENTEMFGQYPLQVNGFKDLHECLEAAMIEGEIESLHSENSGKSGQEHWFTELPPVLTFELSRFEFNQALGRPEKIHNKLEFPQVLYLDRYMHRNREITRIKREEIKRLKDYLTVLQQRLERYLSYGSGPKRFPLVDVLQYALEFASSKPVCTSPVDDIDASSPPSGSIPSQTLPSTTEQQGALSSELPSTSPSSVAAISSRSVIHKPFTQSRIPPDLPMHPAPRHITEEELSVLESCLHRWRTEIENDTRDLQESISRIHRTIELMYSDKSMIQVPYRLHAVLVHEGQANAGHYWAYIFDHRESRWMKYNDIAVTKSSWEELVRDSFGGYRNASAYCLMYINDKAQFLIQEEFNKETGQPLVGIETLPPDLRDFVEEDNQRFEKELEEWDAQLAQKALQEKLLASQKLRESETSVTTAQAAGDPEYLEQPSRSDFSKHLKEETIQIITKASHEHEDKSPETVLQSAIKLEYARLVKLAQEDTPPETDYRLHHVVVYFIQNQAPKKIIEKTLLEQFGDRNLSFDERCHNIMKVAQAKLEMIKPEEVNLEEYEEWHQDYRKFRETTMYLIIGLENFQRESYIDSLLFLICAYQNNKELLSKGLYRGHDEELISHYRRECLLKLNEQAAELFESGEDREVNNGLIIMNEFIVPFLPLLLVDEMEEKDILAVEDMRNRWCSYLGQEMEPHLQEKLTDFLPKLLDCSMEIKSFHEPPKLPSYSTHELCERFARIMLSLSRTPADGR
Method in brief: as §1

USP28 = biological target: T4, USP28 (UniProt Q96RU2)
T4 sequence (whole entry): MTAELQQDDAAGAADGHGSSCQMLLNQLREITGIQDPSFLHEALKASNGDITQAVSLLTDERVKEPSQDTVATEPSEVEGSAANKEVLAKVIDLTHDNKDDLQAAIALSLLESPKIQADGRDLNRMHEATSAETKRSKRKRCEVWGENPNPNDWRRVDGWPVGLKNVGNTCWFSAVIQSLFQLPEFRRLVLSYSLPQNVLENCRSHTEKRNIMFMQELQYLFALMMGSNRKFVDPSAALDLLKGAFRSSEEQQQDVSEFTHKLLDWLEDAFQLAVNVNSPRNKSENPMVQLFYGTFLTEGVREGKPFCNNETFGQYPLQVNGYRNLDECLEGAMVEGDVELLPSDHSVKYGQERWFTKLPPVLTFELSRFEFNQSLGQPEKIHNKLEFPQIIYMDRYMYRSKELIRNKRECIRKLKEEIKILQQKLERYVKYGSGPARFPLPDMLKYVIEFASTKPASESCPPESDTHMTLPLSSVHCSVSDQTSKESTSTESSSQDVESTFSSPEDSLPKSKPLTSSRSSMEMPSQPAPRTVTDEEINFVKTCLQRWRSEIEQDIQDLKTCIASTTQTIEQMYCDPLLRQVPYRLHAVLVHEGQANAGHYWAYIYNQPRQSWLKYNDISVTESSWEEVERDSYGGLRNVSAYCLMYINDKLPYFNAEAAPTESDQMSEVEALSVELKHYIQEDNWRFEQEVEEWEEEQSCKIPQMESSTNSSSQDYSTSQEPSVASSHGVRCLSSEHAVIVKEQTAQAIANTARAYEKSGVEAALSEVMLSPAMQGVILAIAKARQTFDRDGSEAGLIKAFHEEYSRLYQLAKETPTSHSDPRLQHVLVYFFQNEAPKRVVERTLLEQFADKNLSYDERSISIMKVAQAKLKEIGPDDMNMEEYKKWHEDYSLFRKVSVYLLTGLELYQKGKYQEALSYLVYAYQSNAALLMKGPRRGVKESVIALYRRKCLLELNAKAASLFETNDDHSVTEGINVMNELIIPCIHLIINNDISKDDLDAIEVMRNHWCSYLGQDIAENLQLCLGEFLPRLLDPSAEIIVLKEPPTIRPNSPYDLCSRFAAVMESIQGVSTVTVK
Method in brief: as §1

Measured: log2 ratio of Biotin-Ahx-Ub-VS probe labelling

Sequence of USP24 (Q9UPU5 whole entry): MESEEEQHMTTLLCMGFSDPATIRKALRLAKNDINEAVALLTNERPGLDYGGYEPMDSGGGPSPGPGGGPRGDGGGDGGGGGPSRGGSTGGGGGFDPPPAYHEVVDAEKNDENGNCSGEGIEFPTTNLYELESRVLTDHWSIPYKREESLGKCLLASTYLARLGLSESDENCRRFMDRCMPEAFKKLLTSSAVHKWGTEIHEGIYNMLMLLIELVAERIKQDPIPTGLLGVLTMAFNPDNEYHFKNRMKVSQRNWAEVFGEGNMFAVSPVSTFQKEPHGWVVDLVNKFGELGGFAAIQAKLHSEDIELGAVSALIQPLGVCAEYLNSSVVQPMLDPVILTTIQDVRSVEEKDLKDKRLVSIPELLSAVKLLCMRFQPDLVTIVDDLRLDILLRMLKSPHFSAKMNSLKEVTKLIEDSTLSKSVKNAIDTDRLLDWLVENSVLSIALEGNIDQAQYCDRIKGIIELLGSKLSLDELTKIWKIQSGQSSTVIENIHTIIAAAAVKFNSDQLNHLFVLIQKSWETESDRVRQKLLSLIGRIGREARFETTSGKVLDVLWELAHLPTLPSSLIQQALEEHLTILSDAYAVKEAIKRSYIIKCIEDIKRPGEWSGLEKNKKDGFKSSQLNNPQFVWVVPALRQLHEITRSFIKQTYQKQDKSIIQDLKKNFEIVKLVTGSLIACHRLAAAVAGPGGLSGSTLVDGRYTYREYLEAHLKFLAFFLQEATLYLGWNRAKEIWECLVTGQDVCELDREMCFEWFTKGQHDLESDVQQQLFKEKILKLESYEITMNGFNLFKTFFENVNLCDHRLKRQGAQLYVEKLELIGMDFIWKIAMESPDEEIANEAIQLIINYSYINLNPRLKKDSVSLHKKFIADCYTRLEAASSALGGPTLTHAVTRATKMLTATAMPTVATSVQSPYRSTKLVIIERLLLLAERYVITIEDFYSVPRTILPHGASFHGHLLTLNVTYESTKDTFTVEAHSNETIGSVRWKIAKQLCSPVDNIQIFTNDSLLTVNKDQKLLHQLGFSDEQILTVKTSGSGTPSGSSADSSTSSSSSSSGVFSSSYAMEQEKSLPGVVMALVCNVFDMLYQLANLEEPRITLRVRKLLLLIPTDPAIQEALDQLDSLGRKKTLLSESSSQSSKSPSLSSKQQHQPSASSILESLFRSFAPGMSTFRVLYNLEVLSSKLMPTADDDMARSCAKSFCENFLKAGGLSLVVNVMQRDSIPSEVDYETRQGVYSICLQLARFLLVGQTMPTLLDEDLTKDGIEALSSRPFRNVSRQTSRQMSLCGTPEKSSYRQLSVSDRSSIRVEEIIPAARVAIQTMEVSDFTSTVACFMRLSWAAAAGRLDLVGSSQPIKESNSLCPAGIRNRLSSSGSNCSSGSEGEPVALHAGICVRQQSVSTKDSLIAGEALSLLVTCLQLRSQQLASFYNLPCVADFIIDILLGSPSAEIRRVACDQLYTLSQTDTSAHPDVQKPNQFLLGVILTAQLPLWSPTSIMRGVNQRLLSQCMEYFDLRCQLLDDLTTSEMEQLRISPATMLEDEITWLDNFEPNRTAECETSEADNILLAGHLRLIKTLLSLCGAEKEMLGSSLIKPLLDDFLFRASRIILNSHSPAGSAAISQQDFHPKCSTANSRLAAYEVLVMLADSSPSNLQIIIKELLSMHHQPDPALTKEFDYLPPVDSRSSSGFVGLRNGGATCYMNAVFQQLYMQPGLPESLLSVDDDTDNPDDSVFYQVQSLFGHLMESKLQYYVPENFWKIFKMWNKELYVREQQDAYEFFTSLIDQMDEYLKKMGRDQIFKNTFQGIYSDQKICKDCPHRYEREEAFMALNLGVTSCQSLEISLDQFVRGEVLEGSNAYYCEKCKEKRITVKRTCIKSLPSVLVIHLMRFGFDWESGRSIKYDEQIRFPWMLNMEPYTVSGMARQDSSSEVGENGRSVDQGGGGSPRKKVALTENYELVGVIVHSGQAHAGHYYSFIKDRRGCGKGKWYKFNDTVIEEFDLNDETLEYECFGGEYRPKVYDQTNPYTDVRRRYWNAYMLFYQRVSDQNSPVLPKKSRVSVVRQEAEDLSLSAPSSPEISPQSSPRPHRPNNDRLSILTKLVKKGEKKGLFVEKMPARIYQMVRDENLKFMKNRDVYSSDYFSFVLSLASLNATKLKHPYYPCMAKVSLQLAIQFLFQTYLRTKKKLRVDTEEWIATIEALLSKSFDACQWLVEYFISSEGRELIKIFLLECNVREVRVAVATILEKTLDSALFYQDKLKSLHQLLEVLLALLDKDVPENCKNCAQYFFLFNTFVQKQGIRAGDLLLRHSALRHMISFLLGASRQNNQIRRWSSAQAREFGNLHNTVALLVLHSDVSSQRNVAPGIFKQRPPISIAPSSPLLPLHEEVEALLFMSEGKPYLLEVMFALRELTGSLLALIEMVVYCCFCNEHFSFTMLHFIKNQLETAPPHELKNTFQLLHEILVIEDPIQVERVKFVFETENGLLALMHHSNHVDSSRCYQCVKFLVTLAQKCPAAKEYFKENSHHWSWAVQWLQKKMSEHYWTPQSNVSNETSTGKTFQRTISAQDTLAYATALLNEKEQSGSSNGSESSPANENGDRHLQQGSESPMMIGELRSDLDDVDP

Cl.O=C(CCl)N1CCc2ncncc2C1
inactive: USP19 -0.554 | USP22 -0.0201 | USP24 -0.491 | USP25 -0.276 | USP28 -0.582
